Bioassay records (PubChem BioAssay)
Shown are actives, neighbours in structure and some others; about 17% of the full set was active somewhere.
TDP1 cell noCPT – qHTS for Inhibitors of human tyrosyl-DNA phosphodiesterase 1 (TDP1): qHTS in cells in absence of CPT; DT40 Tdp1-/- hTDP1 cells, no CPT, ATP luminescence, 48 h; Potency, µM (top dose mostly 46.2 µM), for inactives: at the highest dose activity change, negative = growth inhibition, most hits filed as inhibitors; 15% of 420,000 active; further: on the % scale 0 is the no-effect control and ±100 the full control effect; nearly all actives have a fitted effect of over 55% in size
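Chicken DT40 Tdp1-/- cells stably complemented with human TDP1 were seeded at 400 cells/well with DMSO in place of 20 nM camptothecin. After compound pinning, cells grew at least 48 hr at 37 °C; viability read by CellTiter-Glo luminescence.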
HepG2 tox – HepG2 cytotoxicity, counter-screen for TGF-b inhibitors; HepG2 CAGA-GFP viability, ATP luminescence, 18 h; Potency, µM (series often up to 46.1 µM), without a hit: top-dose activity change, negative = cytotoxicity, usual class: cytotoxic; 0.76% of 410,000 active; AID 588856
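HepG2 CAGA-GFP cells (1000/well, DMEM with 1% FBS) received compound, then TGF-beta at 500 pg/mL final, and were incubated 18 hours at 37 degrees C. Viability was read by CellTiter-Glo luminescence. Media-only wells were set as complete cell-killing and DMSO as no toxicity.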
HT1080NT lethal – kills 2HG-producing HT-1080-NT fibrosarcoma cells; HT-1080-NT fibrosarcoma viability, CellTiter-Glo ATP luminescence, 48 h; 1.6% of 360,000 active; Potency, µM (highest dose often 46.1 µM), for inactives: at the top dose activity, negative = less viability, actives largely listed as cytotoxic; AID 686970;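 further: NT is the 2HG producing partner of a matched IDH1 knockdown line; 0% = DMSO-treated cells and -100% = media-only wells without cells; nearly all actives have a fitted effect of over 55% in size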
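Fibrosarcoma NT cells, 750 per well in 5% FBS RPMI, were exposed to compound for 48 hours. Viability: CellTiter-Glo luminescence.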
DT40 TDP1 CPT – growth inhibition of DT40 Tdp1-/-;hTDP1 cells with camptothecin (screen for TDP1 inhibitors); chicken DT40 Tdp1-/-;hTDP1 cells + 20 nM CPT, ATP luminescence, 48 h; 12% of 420,000 active; Potency, µM (doses to about 46.2 µM), for inactives: at the top dose activity change, negative = growth inhibition, actives largely listed as inhibitors; AID 686979; further: on the % scale 0 is the no-effect control and ±100 the full control effect; nearly all actives have a fitted effect of over 55% in size
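Cell growth measured by CellTiter-Glo luminescence after a minimum 48 h, 37 C compound exposure with 20 nM CPT in Tdp1-knockout DT40 cells stably expressing hTDP1, seeded 400/well; qHTS titration format.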
HT1080 IDH1KD tx – HT-1080 IDH1 knockdown cell toxicity (counter line); AID 686971; HT-1080 IDH1 knockdown viability, ATP luminescence, 48 h; 2% of 360,000 active; Potency, µM (top dose mostly 46.1 µM), for inactives: at the highest dose activity, negative = toxicity, usual class: cytotoxic;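 further: 0% = DMSO wells and -100% = cell-free medium wells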
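Assay cells: HT-1080 with IDH1 knockdown, 750 per well, RPMI/5% FBS. Exposure: 48 h at 37 °C following 2 h pre-incubation. Read: CellTiter-Glo luminescence; fitted concentration-response, curve class assigned.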
TGFb SMAD3 inh – blocks TGF-b signaling | 1.2% of 410,000 active | AID 588855 | Potency, µM (doses to about 46.1 µM), without a hit: at the top dose activity, negative = inhibition, usual class: inhibitors | HepG2 CAGA-GFP TGF-b/SMAD3 reporter, GFP fluorescence, 18 h; TGF-beta stimulated, 500 pg/mL final; further: on the % scale 0 is the no-effect control and ±100 the full control effect; nearly all actives have a fitted effect of over 65% in size
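HEPG2 CAGA-GFP cells (1000/well, DMEM with 1% FBS) were pre-incubated 2 h at 37 degrees C, given compound by pin tool, then stimulated with TGF-beta at 500 pg/mL final for 18 h before per-cell GFP fluorescence imaging.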
Active calls of the source: *. The call rests on the fitted dose curve; in most records, active means well fitted curve in the direction sought with a large enough effect; inconclusive means small, poorly fitted or top-dose-only effect, or another doubt; inactive means no such curve, though single readings can be large; an effect the other way counts as inactive or inconclusive. Potency means the concentration at half of the fitted maximal effect.

`Cc1cc[n+](CC(=O)Nc2cc(C(F)(F)F)ccc2Cl)cc1` gave TDP1 cell noCPT -10%, HepG2 tox 5%, HT1080NT lethal 5%, DT40 TDP1 CPT -16%, HT1080 IDH1KD tx 5% and TGFb SMAD3 inh -1%.
CCOC(=O)c1c(NC(=O)COc2ccc(Cl)cc2Cl)sc2c1CCCCC2 was read as TDP1 cell noCPT -16%, HepG2 tox -1%, DT40 TDP1 CPT -4% and TGFb SMAD3 inh 2%.
Screening O=S1(=O)C[C@@H](N2CCOCC2)[C@H](N2CCOCC2)C1 returned TDP1 cell noCPT -7%, HepG2 tox 0%, HT1080NT lethal 14%, DT40 TDP1 CPT 2%, HT1080 IDH1KD tx 10% and TGFb SMAD3 inh -4%.
Screening CCCCN(CCCC)S(=O)(=O)c1ccc(NC(=O)Cc2cccs2)cc1 returned TDP1 cell noCPT 21µM*, HepG2 tox -19%, HT1080NT lethal inconclusive, DT40 TDP1 CPT inconclusive, HT1080 IDH1KD tx inconclusive and TGFb SMAD3 inh inconclusive.
For Cc1nc(-c2ccc(S(=O)(=O)Nc3ccc(OC(F)(F)F)cc3)cc2)co1 the results were TDP1 cell noCPT inconclusive, HepG2 tox -73%, DT40 TDP1 CPT inconclusive and TGFb SMAD3 inh inconclusive.
For Cc1ccc(NS(=O)(=O)c2ccc(C(=O)NNC(=O)c3ccccc3O)cc2)cc1 the results were TDP1 cell noCPT 23µM*, HepG2 tox -35%, HT1080NT lethal -24%, DT40 TDP1 CPT inconclusive, HT1080 IDH1KD tx inconclusive and TGFb SMAD3 inh -19%.
For COC(=O)C[C@@H]1C[C@H]2c3cc(NC(=O)Nc4ccccc4F)ccc3O[C@H]2[C@H](CO)O1 the results were TDP1 cell noCPT -26%, HepG2 tox 3%, HT1080NT lethal -8%, DT40 TDP1 CPT -10%, HT1080 IDH1KD tx -14% and TGFb SMAD3 inh -3%.
For ClC(Cl)Cl the results were TDP1 cell noCPT -3% and DT40 TDP1 CPT -21%.
`CCOC(=O)Cc1c(C)nc2c(-c3ccccc3)c(C)[nH]n2c1=O` gave TDP1 cell noCPT inconclusive, HepG2 tox 0%, HT1080NT lethal 4%, DT40 TDP1 CPT -9%, HT1080 IDH1KD tx inconclusive and TGFb SMAD3 inh -3%.
For O=C(CCl)N1N=C(c2ccco2)CC1c1ccco1 (stereo not drawn) the results were TDP1 cell noCPT 13µM*, HepG2 tox -85%, HT1080NT lethal 26µM*, DT40 TDP1 CPT 9.2µM*, HT1080 IDH1KD tx inconclusive and TGFb SMAD3 inh 11µM*.
O=C(CN1C(=O)NC2(CCCCCC2)C1=O)N1CCC(Cc2ccccc2)CC1 was read as TDP1 cell noCPT 16µM*, HepG2 tox -41%, HT1080NT lethal -12%, DT40 TDP1 CPT inconclusive, HT1080 IDH1KD tx -11% and TGFb SMAD3 inh 3%.
For COc1ccc(NC(=O)c2cc(C3CCCCN3S(=O)(=O)c3ccc(F)cc3F)on2)c(C)c1 (stereo not drawn) the results were TDP1 cell noCPT 15µM*, HepG2 tox -19%, HT1080NT lethal -2%, DT40 TDP1 CPT inconclusive, HT1080 IDH1KD tx -20% and TGFb SMAD3 inh inconclusive.
